According to PubChem BioAssay AID1159580 (chemical genetic matrix, 2015):
Among all 5,500 compounds or so, about 2,000 (36%) were called active. Roughly 18% stayed inconclusive and do not appear here. The list shows a part of the results. A number with no mark means an inactive call. No stated cut-off is given here; in the data, active means normalized growth mostly below about 0.91 (no sharp cut-off); inconclusive means no clear call, values can overlap the other calls; inactive means mostly above about 0.92.

Assay: chemical genetic growth profiling, strain panel (AID 1159580);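 further: tested at 20 µM; growth read once vehicle control cultures reached saturation at 30 °C; 1 = growth at the plate median or of vehicle wells; lower values mean less growth of the strain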
Settings: S. cerevisiae deletion strains, growth OD
[1] = locus YAL013W, strain DEP1, active compounds read low
[2] = locus YDR150W, strain NUM1, active compounds read low
[3] = locus YJR075W, strain HOC1, active compounds read low
[4] = locus YDL101C, strain DUN1, active compounds read low
[5] = locus YHR030C, strain SLT2, active compounds read low

`CCNC(=O)[C@H]1O[C@@H](n2cnc3c(N)ncnc32)C(O)[C@H]1O` (stereo not given in full) gave a normalized growth [1] of 1, a normalized growth (locus YAL040C, strain CLN3, active compounds read low) of 1.02 and a normalized growth (locus YCL061C, strain MRC1 (second series), active compounds read low) of 1. The normalized growth [2] was 1, the normalized growth (locus YDR363W, strain ESC2, active compounds read low) was 1.03 and the normalized growth (locus YER002W, strain NOP16, active compounds read low) was 1.01. It also gave a normalized growth [3] of 1, a normalized growth (locus YNL175C, strain NOP13, active compounds read low) of 1 and a normalized growth (locus YNL197C, strain WHI3, active compounds read low) of 1.01. It also gave a normalized growth (locus YNL224C, strain SQS1, active compounds read low) of 0.992 and a normalized growth (locus YOR083W, strain WHI5 (second series), active compounds read low) of 1.04.

Work on `Cc1ccc(NS(=O)(=O)c2ccc(-c3csc(C)n3)s2)c(C)c1` yielded a normalized growth (locus YAR019C, strain CDC15, active compounds read low) of 0.977, a normalized growth (locus YBL105C, strain PKC1, active compounds read low) of 0.984 and a normalized growth (locus YBR135W, strain CKS1, active compounds read low) of 0.979. It also gave a normalized growth (locus YBR136W, strain MEC1, active compounds read low) of 0.981, a normalized growth (locus YBR160W, strain CDC28, active compounds read low) of 0.983 and a normalized growth (locus YDL017W, strain CDC7, active compounds read low) of 0.984. The normalized growth (locus YDL028C, strain MPS1, active compounds read low) was 0.98, the normalized growth [4] was 0.993 and the normalized growth (locus YDL108W, strain KIN28, active compounds read low) was 0.972. The normalized growth (locus YDL132W, strain cdc53, active compounds read low) was 0.989, the normalized growth (locus YDL214C, strain PRR2, active compounds read low) was 0.904 and the normalized growth (locus YDR052C, strain DBF4, active compounds read low) was 0.986. It also gave a normalized growth (locus YDR054C, strain cdc34, active compounds read low) of 0.975, a normalized growth (locus YDR226W, strain ADK1, active compounds read low) of 0.986 and a normalized growth (locus YDR477W, strain SNF1, active compounds read low) of 0.885. It also gave a normalized growth (locus YER123W, strain YCK3, active compounds read low) of 0.888, a normalized growth (locus YER133W, strain GLC7, active compounds read low) of 0.883 and a normalized growth (locus YFL009W, strain cdc4, active compounds read low) of 0.976. The normalized growth (locus YFL029C, strain CAK1, active compounds read low) was 0.979, the normalized growth (locus YFR003C, strain YPI1, active compounds read low) was 0.98 and the normalized growth (locus YFR019W, strain FAB1, active compounds read low) was 0.934. The normalized growth (locus YFR028C, strain CDC14, active compounds read low) was 0.981, the normalized growth (locus YGR040W, strain KSS1, active compounds read low) was 0.895 and the normalized growth (locus YGR052W, strain FMP48, active compounds read low) was 0.928. The normalized growth (locus YGR092W, strain DBF2, active compounds read low) was 0.913, the normalized growth [5] was 0.647 (active) and the normalized growth (locus YHR079C, strain IRE1, active compounds read low) was 0.883. The normalized growth (locus YHR082C, strain KSP1, active compounds read low) was 0.976, the normalized growth (locus YHR205W, strain SCH9, active compounds read low) was 0.977 and the normalized growth (locus YIL147C, strain SLN1, active compounds read low) was 0.982. It also gave a normalized growth (locus YJL095W, strain BCK1, active compounds read low) of 0.859, a normalized growth (locus YJL128C, strain PBS2, active compounds read low) of 0.943 and a normalized growth (locus YJL157C, strain FAR1, active compounds read low) of 0.931. For the same molecule, the normalized growth (locus YJR016C, strain ILV3, active compounds read low) was 0.983, the normalized growth (locus YJR066W, strain TOR1 (second series), active compounds read low) was 0.826 and the normalized growth (locus YJR066W, strain TOR1, active compounds read low) was 0.936. The normalized growth (locus YKL048C, strain ELM1, active compounds read low) was 0.957, the normalized growth (locus YKL067W, strain YNK1, active compounds read low) was 0.898 and the normalized growth (locus YKL101W, strain HSL1, active compounds read low) was 0.894. The normalized growth (locus YKL193C, strain SDS22, active compounds read low) was 0.985, the normalized growth (locus YKL203C, strain TOR2, active compounds read low) was 0.92 and the normalized growth (locus YLR113W, strain HOG1, active compounds read low) was 0.676 (active). The normalized growth (locus YLR133W, strain CKI1, active compounds read low) was 0.902, the normalized growth (locus YLR403W, strain SFP1, active compounds read low) was 0.912 and the normalized growth (locus YML070W, strain DAK1, active compounds read low) was 0.856. It also gave a normalized growth (locus YMR001C, strain CDC5, active compounds read low) of 0.977, a normalized growth (locus YMR205C, strain PFK2 (second series), active compounds read low) of 0.915 and a normalized growth (locus YMR277W, strain FCP1, active compounds read low) of 0.98. It also gave a normalized growth (locus YNL006W, strain LST8, active compounds read low) of 0.978, a normalized growth (locus YNL020C, strain ARK1, active compounds read low) of 0.898 and a normalized growth (locus YNL161W, strain CBK1, active compounds read low) of 0.982. The normalized growth (locus YNL183C, strain NPR1, active compounds read low) was 0.893, the normalized growth (locus YNL207W, strain RIO2, active compounds read low) was 0.975 and the normalized growth (locus YNL222W, strain SSU72, active compounds read low) was 0.986. It also gave a normalized growth (locus YNL307C, strain MCK1 (second series), active compounds read low) of 0.887, a normalized growth (locus YOL078W, strain AVO1, active compounds read low) of 0.983 and a normalized growth (locus YOL136C, strain PFK27, active compounds read low) of 0.915. For the same molecule, the normalized growth (locus YOR061W, strain CKA2, active compounds read low) was 0.84, the normalized growth (locus YOR119C, strain RIO1, active compounds read low) was 0.93 and the normalized growth (locus YOR231W, strain MKK1, active compounds read low) was 0.806. The normalized growth (locus YOR329C, strain SCD5, active compounds read low) was 0.98, the normalized growth (locus YPL031C, strain PHO85, active compounds read low) was 0.892 and the normalized growth (locus YPL153C, strain RAD53, active compounds read low) was 0.937. The normalized growth (locus YPL204W, strain HRR25, active compounds read low) was 0.881, the normalized growth (locus YPL209C, strain IPL1, active compounds read low) was 0.982 and the normalized growth (locus YPL256C, strain CLN2, active compounds read low) was 0.715 (active). It also gave a normalized growth (locus YPR025C, strain CCL1, active compounds read low) of 0.981, a normalized growth (locus YPR106W, strain ISR1, active compounds read low) of 0.988 and a normalized growth (locus YPR111W, strain DBF20, active compounds read low) of 0.962. For the same molecule, the normalized growth (strain NNK1, active compounds read low) was 0.974 and the normalized growth (strain TSCII, active compounds read low) was 0.975.

`Cc1nc(-c2ccc(S(=O)(=O)N3CCN(c4ncnc5scc(-c6ccccc6)c45)CC3)s2)cs1` showed a normalized growth [1] of 1.02, a normalized growth (locus YBR229C, strain ROT2, active compounds read low) of 1 and a normalized growth (locus YCL061C, strain MRC1, active compounds read low) of 1.01. The normalized growth [4] was 1, the normalized growth [2] was 0.936 and the normalized growth (locus YEL061C, strain CIN8, active compounds read low) was 0.995. It also gave a normalized growth (locus YGR078C, strain PAC10, active compounds read low) of 1.01, a normalized growth [5] of 1.04 and a normalized growth (locus YHR087W, strain rtc3, active compounds read low) of 1.02. The normalized growth (locus YJL187C, strain SWE1, active compounds read low) was 1.02, the normalized growth (locus YJR043C, strain POL32, active compounds read low) was 1.01 and the normalized growth [3] was 1.02. The normalized growth (locus YLR039C, strain RIC1, active compounds read low) was 1.03, the normalized growth (locus YLR058C, strain SHM2 (second series), active compounds read low) was 1.01 and the normalized growth (locus YLR085C, strain ARP6, active compounds read low) was 1.05. It also gave a normalized growth (locus YLR262C, strain YPT6, active compounds read low) of 1.02, a normalized growth (locus YML094W, strain GIM5, active compounds read low) of 1.02 and a normalized growth (locus YMR219W, strain ESC1, active compounds read low) of 1.01. The normalized growth (locus YMR263W, strain SAP30, active compounds read low) was 1.03, the normalized growth (locus YMR307W, strain GAS1, active compounds read low) was 0.952 and the normalized growth (locus YNL153C, strain GIM3, active compounds read low) was 1. It also gave a normalized growth (locus YNL298W, strain CLA4 (second series), active compounds read low) of 1.03, a normalized growth (locus YNL322C, strain KRE1, active compounds read low) of 1.01 and a normalized growth (locus YNR030W, strain Alg12, active compounds read low) of 1.01. The normalized growth (locus YOL006C, strain TOP1, active compounds read low) was 0.997, the normalized growth (locus YPL055C, strain LGE1, active compounds read low) was 0.897 and the normalized growth (locus YPL241C, strain CIN2, active compounds read low) was 1.05. For the same molecule, the normalized growth (locus YPR135W, strain CTF4, active compounds read low) was 0.993.
